The values that follow come from PubChem BioAssay (NCI).

This is part of a sample that, as a whole, favours compounds with a hit. Of some 79,000 tested, about 15% had one in any assay. Calls of active or inactive are those of the source. No stated cut-off is given here; in the data, active means growth inhibition above about 70%; inactive means the rest.

One assay in a line: NCI Yeast Anticancer Drug Screen. Data for the sgs1 mgt1 strain (AID 161).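 Further: 0% = growth of cultures given vehicle only.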 Conditions: S. cerevisiae sgs1 mgt1 strain, at 50.0 µM, stronger effect = higher value. The gist of the method: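 Mutant yeast exposed to compound; growth scored against vehicle-only wells.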
As to `c1ccc2cc(C3OCC4(CCC4)CO3)ccc2c1`, the growth inhibition is 3.1% (inactive). Still for that read-out and setting: as for `CC(=O)Oc1ccc2c(OC(C)=O)c(C)cc(OC(C)=O)c2c1`, the figure is 20.9% (inactive).

On to `CC(C)OC(=O)c1cccnc1`, for which the growth inhibition was 7.05% (inactive). `O=C(CN1CCN(c2cccc(Cl)c2)CC1)N1CCc2c([nH]c3ccccc23)C1c1cccnc1` (configuration not stated): the growth inhibition is 1.6% (inactive). `COC(=O)[C@H]1N[C@@H](C(=O)OC)C23CCC[C@H]2CC[C@]1(C(OC)OC)C3`: the growth inhibition is 14.4% (inactive).

As for `CCCCC(CC)CO` (configuration not stated), the growth inhibition was -32.7% (inactive). Still for that read-out and setting: then `CSCCCO`, with 10.5% (inactive); and `CCC(O)(Cc1ccccc1)C(C(=O)O)c1ccccc1` (configuration not stated), with 4.6% (inactive).

As for `C=CCc1cc(OC)ccc1O`, the growth inhibition was 30.8% (inactive). `CCC(=O)OCCCC1CCCO1` (configuration not stated): the growth inhibition was 1.05% (inactive). As to `O=C(O)CCC(=O)Nc1cccc(C(F)(F)F)c1`, the growth inhibition is -3.15% (inactive). `Cn1c(=O)c2c(nc3sc4ccccc4c(=O)n32)n(C)c1=O`: the growth inhibition was -7.4% (inactive). Same read-out and setting: as for `COc1ccc(/C=N/NC(=O)CCCCCCCCC(=O)N/N=C/c2ccc(OC)c(OC)c2)cc1OC`, the figure is -23.4% (inactive); as for `Cc1cc(N(CCC#N)CCC#N)ccc1/C=C\C(=O)Nc1ccccc1`, -10.8% (inactive); as for `COc1ccc(C(=O)c2ccccc2)c(O)c1OC`, -2.35% (inactive). Same read-out and setting: as for `Cn1cnc2ncnc(Nc3ccc(Cl)cc3)c21`, the figure is 4% (inactive); as for `CCOC(=O)C(C)(Cc1cccc2ccccc12)C(=O)OCC`, 5.1% (inactive); as for `Oc1c(Cl)cc(N=Cc2ccc(N(CCCCl)CCCCl)cc2Cl)cc1Cl`, 93.7% (active). As for `CCOC(=O)C[n+]1cccc(Br)c1`, the growth inhibition was -6.85% (inactive). Same read-out and setting: then `O=C(O)CNC(=O)c1cccc(Cl)c1`, with 14.7% (inactive); and `CCN(CC)c1ccc(N=Nc2ccc([N+](=O)[O-])cc2OC(=O)/C=C/c2ccccc2)c(OC(=O)/C=C/c2ccccc2)c1`, with -12.9% (inactive); and `O=C(O)c1ccnc(-c2ccc(Cl)cc2)c1`, with -1.65% (inactive).

Another assay in a line: NCI Yeast Anticancer Drug Screen. Data for the cln2 rad14 strain (AID 165).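 Further: 0% = growth equal to vehicle treated cultures.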 Conditions: S. cerevisiae cln2 rad14 strain, at 50.0 µM, stronger effect = higher value. The gist of the method:
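Compounds are applied to the cln2 rad14 yeast strain, and growth is then compared with that of vehicle-treated cultures to give inhibition.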
As to `CCc1cccc(C(C)CC)c1N=C(NC(=O)c1ccccc1C(=O)NC(=Nc1c(CC)cccc1C(C)CC)SC)SC` (configuration not stated), the growth inhibition was 6.3% (inactive). Turning to `Cc1cccc(-c2nnc3s/c(=C\c4ccc(N(C)C)cc4)c(=O)n23)c1`, the growth inhibition is 13.8% (inactive).

As for `CN(C)CC(C(N)=O)C(N)=O`, the growth inhibition was 9.6% (inactive). In the case of `CC1=Nc2ccccc2NC(C)(C)C1`, the growth inhibition is 13.9% (inactive). On the same count and under the same terms, as for `CCOC(=O)Cc1nc2ccccc2[nH]c1=O`, the figure is 0.35% (inactive); as for `CCCCCOc1ccc2ccccc2c1`, -20.9% (inactive); as for `CCOC(=O)Cc1nnc2n(-c3ccccc3)c(=O)c3ccccc3n12`, 11.8% (inactive). Consider `COc1cc(C(OC(C)=O)OC(C)=O)c(Cl)c(Cl)c1OC(C)=O`, for which the growth inhibition was -5.3% (inactive).

Consider `CCCCCCCCCCCCOc1ccc(Br)cc1`, for which the growth inhibition is -23.4% (inactive).

Take `Nc1nn(CC(O)CO)c(=O)s1` (configuration not stated): the growth inhibition is 11.8% (inactive). `O=C1NC(=S)S/C1=C/C=C/c1ccccc1[N+](=O)[O-]`: the growth inhibition was -16.6% (inactive).

`COc1ccc(/C=C/C(=O)c2c(-c3ccccc3)nn(C)c(=O)c2N2CCCCC2)cc1`: the growth inhibition is 26.5% (inactive). The same measure, in the same setting: then `O=C(C[n+]1ccccc1)c1ccccc1`, with -18.5% (inactive); and `O=C(CN1CCN(Cc2ccccc2)CC1)N1CCCn2c1nc1ccccc1c2=O`, with 7.6% (inactive). On the same count and under the same terms, then `Clc1c2c(nc3ccccc13)CCCC2`, with -37% (inactive); and `CC[n+]1ccc(-c2ccccc2)o1`, with 27.3% (inactive). With `O=c1cc(CO)oc2c3c(cc(O)c12)OCC(COC1OC(CO)C(O)C(O)C1O)=CC3` (configuration not stated), the growth inhibition was -13.9% (inactive). Same read-out and setting: as for `O=C1C2(CCCC13OC3c1ccccc1)OC2c1ccccc1` (configuration not stated), the figure is -14.4% (inactive); as for `c1ccc2cc(C3OCC4(CCC4)CO3)ccc2c1`, -26.8% (inactive); as for `CC(=O)Oc1ccc2c(OC(C)=O)c(C)cc(OC(C)=O)c2c1`, 3.8% (inactive). The same measure, in the same setting: as for `CC(C)OC(=O)c1cccnc1`, the figure is -39% (inactive); as for `O=C(CN1CCN(c2cccc(Cl)c2)CC1)N1CCc2c([nH]c3ccccc23)C1c1cccnc1` (configuration not stated), 6% (inactive); as for `COC(=O)[C@H]1N[C@@H](C(=O)OC)C23CCC[C@H]2CC[C@]1(C(OC)OC)C3`, -3.8% (inactive). `CCCCC(CC)CO` (configuration not stated): the growth inhibition is -108% (inactive). With `CSCCCO`, the growth inhibition was -39.1% (inactive). Same read-out and setting: as for `CCC(O)(Cc1ccccc1)C(C(=O)O)c1ccccc1` (configuration not stated), the figure is 4.9% (inactive). For the molecule `C=CCc1cc(OC)ccc1O`, the growth inhibition was -3% (inactive).

`CCC(=O)OCCCC1CCCO1` (configuration not stated): the growth inhibition was -9.8% (inactive). On to `O=C(O)CCC(=O)Nc1cccc(C(F)(F)F)c1`, for which the growth inhibition is -0.55% (inactive).

Take `Cn1c(=O)c2c(nc3sc4ccccc4c(=O)n32)n(C)c1=O`: the growth inhibition is 16.6% (inactive). Same read-out and setting: then `COc1ccc(/C=N/NC(=O)CCCCCCCCC(=O)N/N=C/c2ccc(OC)c(OC)c2)cc1OC`, with -50.2% (inactive).

Regarding `Cc1cc(N(CCC#N)CCC#N)ccc1/C=C\C(=O)Nc1ccccc1`, the growth inhibition is 10.2% (inactive). Same read-out and setting: then `COc1ccc(C(=O)c2ccccc2)c(O)c1OC`, with -0.75% (inactive); and `Cn1cnc2ncnc(Nc3ccc(Cl)cc3)c21`, with -24.2% (inactive); and `CCOC(=O)C(C)(Cc1cccc2ccccc12)C(=O)OCC`, with -54.2% (inactive). The same measure, in the same setting: as for `Oc1c(Cl)cc(N=Cc2ccc(N(CCCCl)CCCCl)cc2Cl)cc1Cl`, the figure is 75.2% (active); as for `CCOC(=O)C[n+]1cccc(Br)c1`, -6.5% (inactive); as for `O=C(O)CNC(=O)c1cccc(Cl)c1`, 13.3% (inactive). As to `CCN(CC)c1ccc(N=Nc2ccc([N+](=O)[O-])cc2OC(=O)/C=C/c2ccccc2)c(OC(=O)/C=C/c2ccccc2)c1`, the growth inhibition was 5.6% (inactive). The same measure, in the same setting: then `O=C(O)c1ccnc(-c2ccc(Cl)cc2)c1`, with -17.2% (inactive).
